Measured values from PubChem BioAssay (Tox21).
Values joined by “and” are separate entries in the source; they are usually repeats but may differ in a detail not shown here. Equal entries are not always repeated. Inconclusive results are not listed. Active and inactive are the calls of the source. Calls follow the shape of the dose curve; as a rule, active = well fitted cell-killing curve with a large enough effect in the repeat runs; inconclusive = weak or mixed curves; inactive = no such curve, though single readings can be large or run the other way.
% is scaled to controls: 0 for no effect and ±100 for the full control effect; potency is read from the fitted curve at half-maximal effect.

Experiment: qHTS assay to identify small molecule antagonists of the androgen receptor (AR) signaling pathway - cell viability counter screen (AID 743033; also: nearly all actives have a fitted effect of over 45% in size)
Details: AR-bla HEK293 viability, CellTiter-Glo luminescence, 16 h; series mostly up to 58.5 µM; activity change, negative = cytotoxicity: at the top concentration
Excerpt: National Center for Advancing Translational Sciences [NCATS]
NIH Chemical Genomics Center [NCGC]
U.S. Environmental Protection Agency [EPA]
National Institutes of Environmental Health Sciences [NIEHS]
National Toxicology Program [NTP]
U.S. Food and Drug Administration [FDA]
Androgen receptor (AR), a nuclear hormone receptor, plays a critical role in AR-dependent prostate cancer and other androgen related diseases. Endocrine disrupting chemicals (EDCs) and their interactions with steroid hormone receptors like AR may cause disruption of normal endocrine function as well as interfere with metabolic homeostasis, reproduction, developmental and behavioral functions. To identify the compounds that inhibit AR signaling, GeneBLAzer AR-UAS-bla-GripTite cell line (Invitrogen, Carlsbad, CA, USA) containing a beta-lactamase reporter gene under control of an Upstream Activator Sequence (UAS) stably integrated into HEK293 cells was used to screen the Tox21 10K compound library. The cytotoxicity of the Tox21 compound library against the AR-bla cell line was tested in parallel by measuring the cell viability using CellTiter-Glo assay in the same wells.
Tox21 Assay Protocol Summary:
AR-bla cells were dispensed at 2,000 cells/5 uL of assay medium per well into black wall/clear-bottom 1536-well plates using a Multidrop Combi (ThermoFisher Scientific, Waltham, MA) dispenser. After the assay plates were incubated at a 37C and 5% CO2 for 4 hr, 23 nL of compounds dissolved in DMSO, positive controls or DMSO only was transferred to the assay plate by a Pintool station (Kalypsys, San Diego, CA), followed by addition of 1 uL of agonist (R1881) in culture medium using a Bioraptr Flying Reagent Dispenser (FRD) workstation (Beckman Coulter, Indianapolis, IN, USA). The plates were incubated at a 37C and 5% CO2 for 16 h. After 1 uL of LiveBLAzerTM B/G FRET substrate was added using a Bioraptr FRD, the plates were incubated at room temperature for 2 h and fluorescence intensity was measured by an Envision plate reader (PerkinElmer, Shelton, CT). For cell viability readout that measures cytotoxicity, 4 ul/well of CellTiter-Glo reagent was added into the assay plates using a Bioraptr FRD. After 30 min incubation at room temperature, the luminescence intensity in the plates was measured using a ViewLux (PerkinElmer) plate reader.
For `CNC(C)C(O)c1ccc(O)cc1` (stereo not given), the Potency was “inactive”. With `CCCC(=O)OC(C(Cl)(Cl)Cl)P(=O)(OC)OC` (stereo not given) the “activity change, negative = cytotoxicity” value was 5.37% (inactive). With `O=C1C[C@@H]2OCC=C3CN4CC[C@]56c7ccccc7N1[C@H]5[C@H]2[C@H]3C[C@H]46` (tested in a mixture with another compound) the Potency was “inactive”. For `CC(Cc1ccccc1)NC=O` (stereo not given), the “activity change, negative = cytotoxicity” value was -5.45% (inactive). For `CNC(=O)OCC[N+](C)(C)C`, the “activity change, negative = cytotoxicity” value was 1.81% (inactive). For `COC(=O)[C@H]1[C@@H](OC(=O)c2ccccc2)C[C@@H]2CC[C@H]1N2C`, the “activity change, negative = cytotoxicity” value was -7.44% (inactive). With `CC(C)[C@@]1(NC(=O)[C@@H]2C[C@@H]3c4cccc5[nH]cc(c45)C[C@H]3N(C)C2)O[C@@]2(O)[C@@H]3CCCN3C(=O)[C@H](Cc3ccccc3)N2C1=O` the “activity change, negative = cytotoxicity” value was -14.3% (inactive). With `CNC(C)Cc1ccccc1` (stereo not given) the “activity change, negative = cytotoxicity” value was -1.14% (inactive). With `O=P1(N(CCCl)CCCl)NC(OO)CCO1` (stereo not given) the “activity change, negative = cytotoxicity” value was 2.51% (inactive). In the case of `Cc1cccc(C(C)c2cnc[nH]2)c1C` (stereo not given), the “activity change, negative = cytotoxicity” value is reported as 0.0279% (inactive). With `CCN1C[C@]2(COC)[C@H](O)C[C@H](OC)[C@@]34[C@@H]5C[C@@]6(O)[C@H](OC(=O)c7ccccc7)[C@@H]5[C@@](OC(C)=O)([C@@H]([C@H](OC)[C@H]23)[C@@H]14)[C@@H](O)[C@@H]6OC` the “activity change, negative = cytotoxicity” value was 4.93% (inactive). For `C1CN(P2(N3CC3)=NP(N3CC3)(N3CC3)=NP(N3CC3)(N3CC3)=N2)CCO1` (stereo not given), the “activity change, negative = cytotoxicity” value was 9.65% (inactive). For `Oc1cc[c]([Hg][Cl])cc1`, the Potency was 7.56 µM (active) and 19 µM (active). For `CN1c2ccccc2C(NCCCCCCC(=O)O)c2ccc(Cl)cc2S1(=O)=O` (stereo not given), the “activity change, negative = cytotoxicity” value was -0.681% (inactive). In the case of `CCCCC[C@@H](O)C1C(=O)OC(C)[C@H](O)/C=C/C=C/C=C/C=C/C=C(\C)C(O)C(O)C(O)C[C@H](O)C[C@H](O)C[C@H](O)C[C@H](O)C[C@@H]1O` (stereo not given in full), the Potency is reported as “inactive”. In the case of `CCCSc1cc(OC)c(CCN)cc1OC`, the “activity change, negative = cytotoxicity” value is reported as -28.7% [at 78.9 µM] (inactive). For `COC(COC(N)=O)C1=C(N2CC2)C(=O)C(C)=C(N2CC2)C1=O` (stereo not given), the “activity change, negative = cytotoxicity” value was -8.68% (inactive). For `O=C(NC(=O)c1c(F)cccc1F)Nc1ccc(Cl)c(Oc2ncc(C(F)(F)F)cc2Cl)c1`, the “activity change, negative = cytotoxicity” value was -11% (inactive). For `C[N+]1(C)[C@@H]2CC[C@H]1CC(OC(=O)c1c[nH]c3ccccc13)C2` (stereo not given in full), the “activity change, negative = cytotoxicity” value was -8.77% (inactive). For `CCC(C)(S(=O)(=O)CC)S(=O)(=O)CC`, the “activity change, negative = cytotoxicity” value was 4.37% (inactive). In the case of `CCCC(C)(COC(N)=O)COC(=O)NC1CC1` (stereo not given), the “activity change, negative = cytotoxicity” value is reported as -11.1% (inactive). In the case of `F/C(COc1ccc2c(c1)[nH]c1ccccc12)=C1/CN2CCC1CC2`, the “activity change, negative = cytotoxicity” value is reported as 21.6% (inactive). With `CC(=O)O[C@H]1CC[C@H]2[C@@H]3CCC4=CC(=O)CCC4=C3C=C[C@]12C` the “activity change, negative = cytotoxicity” value was 3.92% (inactive). With `O=C1OC2(c3cc(Br)c(O)cc3Oc3c2cc(Br)c(O)[c]3[Hg])c2ccccc21` (stereo not given) the “activity change, negative = cytotoxicity” value was -27.1% [at 27 µM] (inactive). In the case of `c1ccc2c(c1)Sc1ccccc1N2C[C@@H]1CN2CCC1CC2`, the “activity change, negative = cytotoxicity” value is reported as -10.4% (inactive). For `C[C@H]1CC[C@]2(NC1)O[C@H]1C[C@H]3[C@@H]4CC[C@H]5C[C@@H](O[C@@H]6O[C@H](CO)[C@H](O[C@@H]7O[C@H](CO)[C@@H](O)[C@H](O[C@@H]8OC[C@@H](O)[C@H](O)[C@H]8O)[C@H]7O[C@@H]7O[C@H](CO)[C@@H](O)[C@H](O)[C@H]7O)[C@H](O)[C@H]6O)CC[C@]5(C)[C@H]4CC[C@]3(C)[C@H]1[C@@H]2C`, the Potency was 4.77 µM (active). In the case of `CC(=O)OO`, the “activity change, negative = cytotoxicity” value is reported as 8.86% (inactive). In the case of `CCCCNC(C)(C)[P+](=O)O`, the “activity change, negative = cytotoxicity” value is reported as -1.41% (inactive). With `CCC(N)Cc1c[nH]c2ccccc12` (stereo not given) the Potency was “inactive”. With `CCN(CC)CCO[C@H]1CC[C@@]2(C)C(=CC[C@@H]3[C@@H]2CC[C@]2(C)C(=O)CC[C@@H]32)C1` the “activity change, negative = cytotoxicity” value was -3.46% (inactive). With `O=C(OCCN1CCCCC1)C(O)(c1ccccc1)c1ccccc1` the “activity change, negative = cytotoxicity” value was 6.36% (inactive). In the case of `CO/C=C(/C(=O)OC)c1ccccc1Oc1cc(Oc2ccccc2C#N)ncn1`, the Potency is reported as 18.5 µM (active). For `C[N+]1(C)CCCCC1COC(=O)C(O)(c1ccccc1)c1ccccc1` (stereo not given), the “activity change, negative = cytotoxicity” value was 13.4% (inactive). With `CN[C@@]1(c2ccccc2Cl)CCCCC1=O` the “activity change, negative = cytotoxicity” value was -16.8% (inactive). For `C=CCC1(C(C)CCC)C(=O)N=C(S)NC1=O` (stereo not given), the “activity change, negative = cytotoxicity” value was 4.46% (inactive). With `C[C@@H](Cc1ccccc1)NCCC(c1ccccc1)c1ccccc1` the “activity change, negative = cytotoxicity” value was 84.2% [at 27 µM] (inactive). For `C[C@@H](N)C(=O)c1ccccc1`, the “activity change, negative = cytotoxicity” value was 5.22% [at 78.9 µM] (inactive). In the case of `CCC1(C)CC(=O)NC(=O)C1`, the “activity change, negative = cytotoxicity” value is reported as -15.6% [at 27 µM] (inactive). With `C[C@]12N[C@H](Cc3ccccc31)c1ccccc12` the Potency was “inactive”. In the case of `O=C1C=C2C=C[C@@H]3C[C@@]2(O1)[C@H]1CCCCN31`, the “activity change, negative = cytotoxicity” value is reported as -24.8% (inactive).
